# Screens from PubChem BioAssay.
# TDP1 cell CPT = qHTS for Inhibitors of human tyrosyl-DNA phosphodiesterase 1 (TDP1): qHTS in cells in presence of CPT; AID 686979, 2013; chicken DT40 Tdp1-/-;hTDP1 cells + 20 nM CPT, ATP luminescence, 48 h; 420,000 tested, 12% active; Potency, µM (doses to about 46.2 µM), inactives show at the highest dose activity change, negative = growth inhibition, actives largely listed as inhibitors; further: potency means the concentration at half of the fitted maximal effect; nearly all actives have a fitted effect of over 55% in size
#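 Cell growth measured by CellTiter-Glo luminescence after a minimum 48 h, 37 C compound exposure with 20 nM CPT in Tdp1-knockout DT40 cells stably expressing hTDP1, seeded 400/well; qHTS titration format.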
# Six1-Eya2 blk = qHTS Assay for Inhibitors of the Six1/Eya2 Interaction; AlphaScreen GST-Six1/His-Eya2 binding, biochemical; hits give low values; activity change, % (test concentration not listed); 360,000 tested, 0.56% active; Homeobox protein SIX1 (Homo sapiens) + Protein phosphatase EYA2 (Homo sapiens), …; AID 651725, 2012; in the data active means activity change below about -65%; inconclusive means mostly about -30% to -63%
#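 Six1/Eya2 binding was read as AlphaScreen signal after compounds were pinned into GST-Six1 plus His-tagged Eya2 (5X stock 250/500 nM) in pH 8.0 Tris/NaCl/TCEP buffer, beads added, then incubated 1 h, 37 C, dark.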
# CtBP-E1A inh = qHTS Assay for Inhibitors of the CtBP/E1A Interaction; CtBP / adenovirus E1A interaction (AlphaScreen); AlphaScreen GST-E1A/His-CtBP binding, 1536-well; hits give low values; activity change, % (test concentration not listed); 340,000 tested, 0.49% active; AID 651724, 2012; in the data active means activity change below about -65%; inconclusive means mostly about -30% to -63%
#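 Homogeneous bead-based format: GST-tagged E1A captured on glutathione donor beads, His-tagged CtBP on nickel acceptor beads; compounds precede bead addition by 2 h at 37 °C.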
# DT40 TDP1 no CPT = qHTS for Inhibitors of human tyrosyl-DNA phosphodiesterase 1 (TDP1): qHTS in cells in absence of CPT. DT40 Tdp1-/- hTDP1 cells, no CPT, ATP luminescence, 48 h. Potency, µM (series often up to 46.2 µM), for inactives: at the highest dose activity change, negative = growth inhibition, hits mostly inhibitors. AID 686978, 2013. 420,000 tested, 15% active; further: potency means the concentration at half of the fitted maximal effect; nearly all actives have a fitted effect of over 55% in size
#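 A cellular qHTS used chicken DT40 cells lacking endogenous Tdp1 but carrying stably transfected human TDP1. Compounds were applied without camptothecin, and cell growth kinetics were judged by ATP-dependent luminescence after ≥48 hr.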
# IL-1B inflam inh = qHTS for Inhibitors of Inflammasome Signaling: IL-1-beta AlphaLISA Primary Screen; THP-1 LPS/ATP IL-1B secretion, AlphaLISA, 16 h; hits give low values; 360,000 tested, 4.7% active; activity change, % at 57.5 µM; in the data active means activity change below about -50%; inconclusive means mostly about -30% to -49%
#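 THP-1 cells pretreated 1 hr with compounds (up to 57.5 uM final), then stimulated with LPS (250 ng/mL final) plus ATP (1.25 mM final); secreted IL-1B measured by AlphaLISA after 16 hr, decreased signal indicating inhibition.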
# TDP1 block = qHTS Assay for Inhibitors of Tyrosyl-DNA Phosphodiesterase (TDP1); recombinant TDP1, AlphaScreen DNA substrate cleavage; Potency, µM (highest dose often 130 µM), inactives show at the highest dose activity change, negative = inhibition, usual class: inhibitors; 350,000 tested, 0.28% active; AID 485290, 2010; further: potency means the concentration at half of the fitted maximal effect; nearly all actives have a fitted effect of over 40% in size
#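 Steps: enzyme plus compound, 15 min RT; add biotin/phosphotyrosine-FITC oligonucleotide (15 nM final), react 5 min; add donor/acceptor beads (10 ug/ml final), 10 min; read AlphaScreen. Tdp1 at 1 nM final.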
# * marks the source's active call; other numbers are inactive results; ? = inconclusive; . = not tested or not shown; [ ] = another dose, or the depositor's remark. Most compounds without a hit are left out; they make up all but 18% or so of the library. Unless noted, the call rests on the fitted dose curve; in most records, active means well fitted curve in the direction sought with a large enough effect; inconclusive means small, poorly fitted or top-dose-only effect, or another doubt; inactive means no such curve, though single readings can be large; an effect the other way counts as inactive or inconclusive. On the % scale 0 is the no-effect control and ±100 the full control effect.
SMILES,TDP1 cell CPT,Six1-Eya2 blk,CtBP-E1A inh,DT40 TDP1 no CPT,IL-1B inflam inh,TDP1 block
Cc1nc(-c2ccccc2)sc1-c1ccc(SCC(=O)NCc2ccccc2)nn1,-2.8%,.,.,-22.1%,.,7.7%
N#CC(CCc1ccc([N+](=O)[O-])cc1)(CCc1ccc([N+](=O)[O-])cc1)C(N)=O,23.1µM*,?,?,13µM*,-0.2,.
Cc1ccc(C)c(N2CCN(C(=O)Nc3cn(CC(C)C)c(=O)c4ccccc34)CC2)c1,13µM*,.,.,16.4µM*,.,8.5%
O=C(O)CCC(=O)Nc1sc2c(c1C(=O)Nc1ccccc1)CCCCC2,-22.7%,-3.4,0.3,-2.7%,0.0,2.6%
COC(=O)[C@]1(C)CCC[C@@]2(C)C3CC[C@]4(OC(C)=O)C[C@@]3(CCC21)CC4=O (some centres not stated),20.6µM*,7.4,-22.2,?,23.8,1.1%
N#Cc1cccc(-c2cncnc2NCCc2cnc[nH]2)c1,-11.9%,.,.,-25.2%,.,.
CCCc1cc(C(=O)Nc2ccc(C(=O)c3ccc(C)cc3)cc2)n(C)n1,14.6µM*,-2.4,0.0,?,-62.5*,1.7%
COc1ccc(C(=O)c2ccc3oc(-c4ccc(OC)cc4)c(-c4ccc(O)cc4)c3c2)cc1,?,-1.8,2.0,9.2µM*,-18.7,0.8%
Cc1cccc(C)c1NC(=O)COC(=O)c1ccc(N2CCCC2)c([N+](=O)[O-])c1,-9.1%,1.4,4.3,?,2.0,4.3%
COc1ccc(NC(=O)CCS(=O)(=O)c2nc(-c3ccc4c(c3)OCO4)cc(C(F)(F)F)n2)c(OC)c1,?,.,.,?,.,0.0%
O=C(NCCCN1CCOCC1)c1ccc2c(=O)n(-c3ccc(F)c(Cl)c3)c(=S)[nH]c2c1,-5.4%,-0.9,-7.1,?,26.5,4.4%
O=C(CSc1nnnn1C1CCCCC1)Nc1ccccc1F,3.5%,9.3,-1.2,-41.2%,0.0,-2.5%
O=C(NCC1CCCO1)c1cccc2c1C(=O)c1ccc(N3CCC(Cc4ccccc4)CC3)cc1S2(=O)=O (configuration not stated),?,0.6,15.0,20.6µM*,43.0,-0.2%
COc1ccc(CN(C)C(=O)c2ccc(NS(=O)(=O)c3ccccc3)cc2)c(OC)c1,?,-10.0,1.9,?,-22.4,-5.8%[0.505 µM]
COc1cc(/C=C(\C#N)c2nc3ccc(C)cc3[nH]2)ccc1OCc1ccc(C)cc1,11.6µM*,.,.,8.2µM*,.,4.0%[12.3 µM]
CC(C)OCCCNC(=O)c1cc2c(-c3ccc(Cl)cc3)nn(C)c2s1,?,.,.,20.6µM*,.,-2.3%
